# In PubChem BioAssay:
# Active and inactive are the calls of the source.
# Columns and labels:
# Albumin (Bos taurus) = Albumin (Bos taurus) (UniProt P02769); test: compounds binding labelled BSA control protein – biochemical, small-molecule microarray, Alexa647 label, 635/667 nm fluorescence, artefact control for SMM control protein annotation, profiling panel (AID 1118); details: BSA-A647 binding, fluorescence 635 nm, higher = more signal;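 note: score merges 667 nm emission intensity and signal-to-noise per printed compound spot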
# Chain of Albumin (Bos taurus) (P02769 whole entry, looked up): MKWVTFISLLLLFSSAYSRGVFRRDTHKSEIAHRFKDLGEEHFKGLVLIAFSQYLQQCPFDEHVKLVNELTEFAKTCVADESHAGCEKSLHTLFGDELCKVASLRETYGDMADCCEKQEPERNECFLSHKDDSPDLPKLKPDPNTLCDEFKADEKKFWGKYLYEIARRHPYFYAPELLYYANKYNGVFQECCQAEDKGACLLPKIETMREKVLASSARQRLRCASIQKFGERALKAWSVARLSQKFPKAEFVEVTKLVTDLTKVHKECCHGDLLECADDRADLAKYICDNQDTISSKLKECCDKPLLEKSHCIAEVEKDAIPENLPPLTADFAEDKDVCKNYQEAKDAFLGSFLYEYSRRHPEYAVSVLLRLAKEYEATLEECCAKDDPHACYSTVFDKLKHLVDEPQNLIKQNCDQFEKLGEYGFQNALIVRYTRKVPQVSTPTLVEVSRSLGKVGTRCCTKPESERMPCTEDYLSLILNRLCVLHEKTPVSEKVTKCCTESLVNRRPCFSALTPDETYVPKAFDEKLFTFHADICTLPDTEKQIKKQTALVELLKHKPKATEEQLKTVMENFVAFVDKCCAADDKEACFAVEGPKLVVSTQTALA
# [1] = probe aXIP binding to arrayed compounds – biochemical, NeuroSMM set, 635/667 nm fluorescence, primary screen (AID 1119); details: small-molecule microarray, higher = more signal, called active from +8 up or from −8 down;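 note: probe is the protein aXip251-270 applied at 1 µg/mL to compound-printed slides; binding of probe to printed compounds measured as 667 nm fluorescence plus signal to noise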
# [2] = probe aNOTCH3 binding on compound microarray – biochemical, small-molecule microarray, 635/667 nm fluorescence, primary screen (AID 1120); details: higher = more signal;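 note: probe is a biotin-tagged antibody raised against NOTCH3 rather than NOTCH3 protein; score merges spot fluorescence near 667 nm with spot signal to noise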
# [3] = probe aNOTCH2 binding on compound microarray – biochemical, small-molecule microarray, 635/667 nm fluorescence, primary screen (AID 1121); details: higher = more signal;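 note: score merges feature fluorescence read at 667 nm with its signal to noise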
# [4] = molecular target: Carbonic anhydrase 2 (Homo sapiens) (UniProt P00918); test: compounds binding carbonic anhydrase 2 – biochemical, small-molecule microarray, Alexa647-labelled CAII, profiling panel (AID 1122); details: CAII-A647 binding fluorescence, higher = more signal
# [5] = COS7 lysate on small-molecule microarray, probe aHis, 635 nm (AID 1123); details: COS7 cell lysate, fluorescence, higher = more signal;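 note: z-score combines 667nm fluorescence intensity with signal-to-noise per printed compound spot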
# [6] = probe aLAP1 signal on lysate-treated microarray – cell lysate, small-molecule microarray, COS7 lysate, primary screen (AID 1124); details: probe aLAP1, fluorescence, higher = more signal;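 note: lysate comes from COS7 cells expressing LAP1 and is applied at 0.3 µg/mL; score merges spot fluorescence near 667 nm with signal-to-noise over triplicate slides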
# Sam68 (KHDRBS1) = test: compounds binding KHDRBS1 protein – biochemical, small-molecule microarray, 635 nm fluorescence, primary screen (AID 1125); details: higher = more signal;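 note: score merges 667 nm channel intensity with signal to noise over triplicate slides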
# [7] = test system: Chordin-like protein 2 (CHRDL2); test: compounds binding chordin-like 2 – biochemical, small-molecule microarray, 635 nm fluorescence, primary screen (AID 1126); details: fluorescence 635 nm, higher = more signal;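 note: printed compound slides probed with Chrdl2 protein at 4 µg/mL for 1 h at 4 C; score merges 667 nm emission intensity with signal to noise over three replicate slides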
# [8] = molecular target: Concanavalin-A (Canavalia ensiformis) (UniProt P02866); test: compounds binding concanavalin A lectin – biochemical, small-molecule microarray, Alexa647 label, 635 nm, artefact control for SMM control protein annotation, primary screen (AID 1127); details: ConA-A647 binding fluorescence, higher = more signal;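 note: z combines 667 nm emission intensity with signal-to-noise across three replicate slides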
# Chain of Concanavalin-A (Canavalia ensiformis) (P02866 whole entry, looked up): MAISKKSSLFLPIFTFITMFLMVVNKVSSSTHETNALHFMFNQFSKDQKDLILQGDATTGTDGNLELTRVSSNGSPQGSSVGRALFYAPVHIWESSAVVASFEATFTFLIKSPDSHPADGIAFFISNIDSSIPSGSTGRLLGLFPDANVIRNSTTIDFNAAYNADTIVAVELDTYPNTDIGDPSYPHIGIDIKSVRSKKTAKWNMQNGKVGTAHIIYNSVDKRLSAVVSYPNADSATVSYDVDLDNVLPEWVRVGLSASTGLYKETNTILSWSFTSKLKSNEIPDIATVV
# [9] = compounds binding Alexa647 anti-His antibody – biochemical, small-molecule microarray, 635 nm fluorescence, artefact control for SMM control protein annotation, primary screen (AID 1128); details: higher = more signal;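 note: score merges feature fluorescence with signal-to-noise for each printed compound spot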
# [10] = test system: Human papillomavirus type 1a E7 protein (residues 1-88); test: HPV1a E7 small-molecule binders, primary screen, biochemical, small-molecule microarray, residues 1-88, 635 nm (AID 1129); details: small-molecule microarray binding, fluorescence 635 nm; higher = more signal
# [11] = molecular target: Focal adhesion kinase 1 (Homo sapiens) (UniProt Q05397); test: PTK2 protein binding on printed compound slides – biochemical, small-molecule microarray, 635/667 nm fluorescence, BSA, DTT, primary screen (AID 1130); details: 635 nm fluorescence, higher = more signal;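 note: composite of spot emission at 667 nm and signal to noise over triplicate slides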
# Chain of Focal adhesion kinase 1 (Homo sapiens) (Q05397 whole entry, looked up): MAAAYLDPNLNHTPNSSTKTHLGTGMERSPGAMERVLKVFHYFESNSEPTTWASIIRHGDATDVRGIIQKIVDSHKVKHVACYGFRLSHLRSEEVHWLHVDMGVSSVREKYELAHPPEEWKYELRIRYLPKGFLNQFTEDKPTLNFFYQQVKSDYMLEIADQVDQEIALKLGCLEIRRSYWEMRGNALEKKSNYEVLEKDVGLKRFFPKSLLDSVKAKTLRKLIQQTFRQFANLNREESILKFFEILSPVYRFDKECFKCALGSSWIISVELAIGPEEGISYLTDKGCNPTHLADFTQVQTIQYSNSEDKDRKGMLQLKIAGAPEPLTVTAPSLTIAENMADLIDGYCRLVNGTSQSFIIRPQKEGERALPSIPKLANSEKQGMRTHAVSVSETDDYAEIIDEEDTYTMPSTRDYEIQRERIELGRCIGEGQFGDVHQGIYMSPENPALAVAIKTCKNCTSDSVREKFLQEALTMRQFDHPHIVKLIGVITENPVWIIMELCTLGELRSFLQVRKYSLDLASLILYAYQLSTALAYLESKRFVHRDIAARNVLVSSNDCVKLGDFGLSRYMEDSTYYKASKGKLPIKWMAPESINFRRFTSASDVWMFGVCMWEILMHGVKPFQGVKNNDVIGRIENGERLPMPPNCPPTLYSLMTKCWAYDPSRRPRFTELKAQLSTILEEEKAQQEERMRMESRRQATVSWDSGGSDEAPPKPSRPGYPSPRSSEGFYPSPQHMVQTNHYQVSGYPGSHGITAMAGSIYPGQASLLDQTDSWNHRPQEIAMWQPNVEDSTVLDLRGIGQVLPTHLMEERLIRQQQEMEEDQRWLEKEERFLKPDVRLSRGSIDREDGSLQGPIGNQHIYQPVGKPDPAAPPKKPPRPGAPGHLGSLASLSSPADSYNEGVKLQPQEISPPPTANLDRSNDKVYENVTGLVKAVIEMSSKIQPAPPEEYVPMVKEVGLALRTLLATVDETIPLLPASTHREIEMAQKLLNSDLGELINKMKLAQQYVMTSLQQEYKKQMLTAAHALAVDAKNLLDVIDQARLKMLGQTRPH
# [12] = test system: Fibrinogen (Alexa647-labelled); test: Alexa647-fibrinogen binding to printed small molecules – biochemical, small-molecule microarray, 635/667 nm fluorescence, artefact control for SMM control-protein annotation, profiling panel (AID 1131); details: fibrinogen-A647 binding fluorescence, higher = more signal;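 note: z-score merges 667 nm fluorescence with per-spot signal-to-noise over triplicate slides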
# [13] = molecular target: Follistatin (Homo sapiens) (UniProt P19883); test: FST protein binding to printed compounds – biochemical, small-molecule microarray, 635/667 nm fluorescence, primary screen (AID 1132); details: 635 nm fluorescence, higher = more signal
# Chain of Follistatin (Homo sapiens) (P19883 whole entry, looked up): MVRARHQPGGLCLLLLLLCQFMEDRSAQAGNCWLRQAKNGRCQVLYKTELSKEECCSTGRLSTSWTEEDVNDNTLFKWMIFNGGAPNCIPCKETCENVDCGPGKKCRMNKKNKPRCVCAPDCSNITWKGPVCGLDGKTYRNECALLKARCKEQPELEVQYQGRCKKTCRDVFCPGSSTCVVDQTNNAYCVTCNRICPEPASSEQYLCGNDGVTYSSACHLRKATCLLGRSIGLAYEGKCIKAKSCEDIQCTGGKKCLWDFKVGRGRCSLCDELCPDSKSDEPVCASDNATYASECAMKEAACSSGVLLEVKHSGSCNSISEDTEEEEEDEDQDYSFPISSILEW
# [14] = molecular target: Fibroblast growth factor 2 (Homo sapiens) (UniProt P09038); test: basic fibroblast growth factor binding to printed compounds – biochemical, small-molecule microarray, 635/667 nm fluorescence, primary screen (AID 1133); details: FGF2, fluorescence 635/667, higher = more signal
# Chain of Fibroblast growth factor 2 (Homo sapiens) (P09038 whole entry, looked up): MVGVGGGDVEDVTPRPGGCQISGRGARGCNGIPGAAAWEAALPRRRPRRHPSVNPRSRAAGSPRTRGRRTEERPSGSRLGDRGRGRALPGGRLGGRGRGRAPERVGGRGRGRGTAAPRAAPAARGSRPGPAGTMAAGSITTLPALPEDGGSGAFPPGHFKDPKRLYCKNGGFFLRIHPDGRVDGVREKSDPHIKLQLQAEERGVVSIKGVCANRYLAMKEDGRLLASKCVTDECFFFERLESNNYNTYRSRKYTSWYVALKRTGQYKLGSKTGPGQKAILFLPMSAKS
# [15] = JC-1 mitochondrial potential readout, lung cancer cells – cell-based, A549, JC-1 fluorescence, basal, 24 h, 100 nL, profiling panel (AID 1138); details: higher = more signal;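 note: A549 lung adenocarcinoma cells under basal conditions with no added stimulus; test concentration not given here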
# Lefty1 = Lefty1 protein binding to printed compounds – biochemical, small-molecule microarray, 635/667 nm fluorescence, primary screen (AID 1139); details: fluorescence 635/667, higher = more signal
# [16] = test system: wheat germ agglutinin (Triticum aestivum), Alexa647-labelled; test: Alexa647-WGA lectin binding to printed small molecules – biochemical, small-molecule microarray, 635/667 nm fluorescence, artefact control for SMM control-protein annotation, profiling panel (AID 1140); details: WGA-A647 binding, 635 nm fluorescence, higher = more signal;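 note: score merges 667 nm feature emission with signal to noise over triplicate slides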
# [17] = molecular target: Luciferin 4-monooxygenase (Photinus pyralis) (UniProt P08659); test: inhibition of purified Photinus pyralis luciferase – biochemical, luminescence, purified enzyme, 2006 set, primary screen (AID 1141); details: purified firefly luciferase, SteadyGlo luminescence, 30 min; higher = more signal, called active from +8 up or from −8 down;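 note: cell-free assay with purified firefly luciferase at 100 ng per well in PBS; test concentration not given here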
# Chain of Luciferin 4-monooxygenase (Photinus pyralis) (P08659 whole entry, looked up): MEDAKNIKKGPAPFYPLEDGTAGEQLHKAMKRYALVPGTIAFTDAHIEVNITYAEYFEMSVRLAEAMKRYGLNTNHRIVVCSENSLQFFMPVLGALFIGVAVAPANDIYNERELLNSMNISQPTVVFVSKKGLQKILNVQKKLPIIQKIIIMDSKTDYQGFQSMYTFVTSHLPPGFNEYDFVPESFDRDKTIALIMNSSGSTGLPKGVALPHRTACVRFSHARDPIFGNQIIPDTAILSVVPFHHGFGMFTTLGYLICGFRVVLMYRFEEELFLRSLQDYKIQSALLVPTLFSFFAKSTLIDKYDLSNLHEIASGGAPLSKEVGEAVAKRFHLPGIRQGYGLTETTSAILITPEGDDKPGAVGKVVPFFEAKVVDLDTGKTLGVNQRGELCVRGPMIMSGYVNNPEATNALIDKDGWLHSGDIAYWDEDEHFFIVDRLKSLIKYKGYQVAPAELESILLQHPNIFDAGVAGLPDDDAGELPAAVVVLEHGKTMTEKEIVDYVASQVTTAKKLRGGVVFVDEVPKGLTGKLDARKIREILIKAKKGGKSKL
Structure (SMILES),composite z-score (Albumin (Bos taurus)),composite Z-score [1],composite z-score [2],composite z-score [3],composite z-score [4],composite z-score [5],composite z-score [6],composite z-score (Sam68 (KHDRBS1)),composite z-score [7],composite z-score [8],composite z-score [9],composite z-score [10],composite z-score [11],composite z-score [12],composite z-score [13],composite z-score [14],z-score [15],composite z-score (Lefty1),composite z-score [16],z-score [17]
COCCOC(=O)N1C(=O)[C@@]2(c3cc(C#Cc4ccc(OC)cc4)ccc31)[C@H](c1ccc(O)cc1)N1[C@H](c3ccccc3)[C@H](c3ccccc3)OC(=O)[C@H]1[C@@H]2C(=O)N1CCc2cc(OC)c(OC)cc2C1,0.595,0.536 (inactive),0.327,-0.0877,0.117,0.75,0.16,1.28,0.252,1.12,0.744,0.7,1.02,0.935,1.02,0.413,-0.734,0.785,0.555,0.644 (inactive)
C=CCOC(=O)[C@H]1[C@@H]2C(=O)O[C@@H](c3ccccc3)[C@@H](c3ccccc3)N2[C@@H](c2ccc(OCCOC(=O)[C@H]3C[C@H]4C(=O)N[C@@H](CCCC[N+](C)(C)C)C(=O)N4[C@H]3c3ccc(O)cc3)cc2)[C@]12C(=O)Nc1ccc(I)cc12,-0.763,1.88 (inactive),0.191,0.0482,-0.141,0.502,-0.432,1.11,1.11,0.401,1.24,1.08,0.38,-0.154,1.38,1.14,0.694,1.27,0.0577,-0.666 (inactive)
COC(=O)[C@@]1(Cc2ccc(OC)cc2)[C@@H]2C(=CC(=O)[C@H]2CC(=O)C(=O)N2CCCC2)CN1C(=O)c1ccccc1,0.826,-0.0056 (inactive),0.132,-0.152,0.558,2.23,0.0014,-0.685,-0.694,0.0351,1.47,0.882,0.528,0.802,-0.0125,-0.322,1.55,-0.319,0.357,0.826 (inactive)
CC(C)C(=C=CC[C@H](O)c1ccc(OCCO)cc1)CCO,0.467,-0.435 (inactive),-0.116,-0.174,0.228,1.83,0.182,1.28,0.489,0.549,1.07,1.2,0.178,0.53,1.38,1.05,0.41,1.07,0.295,-0.961 (inactive)
CCC(CC)C(O)C1C=CC2C(=O)NC(=O)C2N1Nc1ccccn1 (stereo not given),0.958,-0.248 (inactive),-0.0219,-0.0438,0.763,0.864,-0.019,0.0905,0.416,0.228,0.823,-0.0365,0.268,-0.206,0.872,0.0277,0.693,-0.0021,0.0789,-0.0791 (inactive)
